The subject of this test is primary human hepatic stellate cells (donor 1). Description: scaled lipid accumulation score (0 = DMSO-like, 1 = nortriptyline-like); higher = stronger HSC inactivation (lipid re-accumulation), active = hit call of the paper. As to conditions: 48 h.
The mark [1] stands for this setting: library stock concentration: 10 mM.
[2] abbreviates: library stock concentration: 1 mM.
Where [3] appears, read: library stock concentration: 3.33 mM.

The values that follow come from the supplement of paper PMC9135407.

Each structure is given as a SMILES string. Several values for one entry are separate records, joined by “and”; a condition that tells them apart may be missing. Equal entries are not always repeated. Structures can show the parent of a compound that is named as a salt. The whole screen tested about 5,800 compounds, of which about 620 (11%) showed activity. The full list was thinned out, with actives kept by preference. Unmarked numbers belong to inactive results.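 The calls were made as follows: active = score above a cut-off or among the top three wells of a plate; in these data no inactive exceeds 0.85.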

Turning to `CC(N)Cc1cccc(C(F)(F)F)c1` (single isomer, unassigned; (+)) [(+)-Norfenfluramine hydrochloride], the “scaled lipid accumulation score” value under setting [1] was 0.072.
For the molecule `CC(=O)[O][Hg][c]1ccccc1` [Phenylmercuric acetate], the “scaled lipid accumulation score” value is 0.512 (library stock concentration: 5.9 mM) and 0.358 under setting [1].
For the molecule `O=[N+]([O-])OCC(CO[N+](=O)[O-])O[N+](=O)[O-]` [Nitroglycerin], the “scaled lipid accumulation score” value (library stock concentration: 8.8 mM) was 0.395.
For `CCCCC/C=C\C/C=C\C/C=C\C/C=C\CCCC(=O)NCCc1ccc(O)c(O)c1` [N-Arachidonoyl Dopamine], the “scaled lipid accumulation score” value under setting [2] was at most 0.
For the molecule `CCCCC/C=C\C/C=C\C/C=C\C/C=C\CCCC(=O)N[C@H](C)COP(=O)(O)O` [R-1 Methanandamide Phosphate], the “scaled lipid accumulation score” value under setting [2] was at most 0.
For `Cc1[nH]c2ccc(Cl)cc2c1C1=CCNCC1.Cl`, under setting [1], the “scaled lipid accumulation score” value is 1.1 (active).
Take `C#CCOC(=O)C1=CCCN(C)C1` [Arecaidine propargyl ester hydrobromide]: under setting [1], the “scaled lipid accumulation score” value was at most 0.
The same measure, in the same setting: with `C#CCOC(=O)C1=CCCN(C)C1` [Arecaidine propargyl ester tosylate] the figure was at most 0; with `C[C@]12CCC(=O)C=C1CC[C@@H]1[C@@H]2CC[C@@]2(C)[C@H]1CC[C@]2(C)O` [Methyltestosterone], 0.073.
As to `COc1ccc2[nH]c3c(c2c1)CCN=C3C` [Methoxy-6-harmalan], the “scaled lipid accumulation score” value was 0.039.
In the case of `Cc1nccc2c1[nH]c1ccccc12` [Harmane], the “scaled lipid accumulation score” value under setting [1] was 0.671.
Take `COc1ccc2c(c1)[nH]c1c(C)nccc12.Cl` [Harmine hydrochloride]: the “scaled lipid accumulation score” value is 0.89 (active).
For `COc1ccc2c(c1)[nH]c1c(C)nccc12` [Harmine] [listing 1 of 2 here], for the setting “library stock concentration: 9.4 mM”, the “scaled lipid accumulation score” value is 0.851 (active).
As to `Cc1nccc2c1[nH]c1cc(O)ccc12` [Harmol hydrochloride], the “scaled lipid accumulation score” value under setting [1] was at most 0.
As for `COc1ccc2c(c1)[nH]c1c(C)nccc12` [Harmine] [listing 2 of 2 here], the “scaled lipid accumulation score” value was 0.141 under setting [2] and 0.762 under setting [1].
For `Cc1nccc2c1[nH]c1ccccc12` [Harmane hydrochloride], the “scaled lipid accumulation score” value was 0.089.
With `Cc1onc(O)c1C[C@H](N)C(=O)O`, the “scaled lipid accumulation score” value under setting [1] was at most 0.
Regarding `CCCCC/C=C\C/C=C\C/C=C\C/C=C\CCCC(=O)Nc1ccc([N+](=O)[O-])cc1` [Arachidonoyl p-Nitroaniline], the “scaled lipid accumulation score” value under setting [2] was at most 0.
The same measure, in the same setting: with `c1cc2ccc(N3CCNCC3)cc2cn1` [7-piperazin-1-yl-Isoquinoline (hydrochloride)] the figure was at most 0.
With `CCN1CCN(C(=O)Cc2ccc(Nc3ncc(F)c(Nc4ccc(C(=O)Nc5ccccc5Cl)cc4)n3)cc2)CC1` [Aurora A Inhibitor I] [listing 1 of 2 here], the “scaled lipid accumulation score” value under setting [1] is 1.24 (active).
For `CCN1CCN(C(=O)Cc2ccc(Nc3ncc(F)c(Nc4ccc(C(=O)Nc5ccccc5Cl)cc4)n3)cc2)CC1` [Aurora A Inhibitor I] [listing 2 of 2 here], the “scaled lipid accumulation score” value under setting [3] is 0.402.
Regarding `CCN1CCN(C(=O)Cc2ccc(Nc3ncc(F)c(Nc4ccc(C(=O)Nc5ccccc5Cl)cc4)n3)cc2)CC1`, the “scaled lipid accumulation score” value by setting is: (library stock concentration: 80 uM) at most 0; (library stock concentration: 400 uM) at most 0; (library stock concentration: 2 mM) 0.676; under setting [1], 0.801.
For the molecule `NC(Cn1oc(=O)[nH]c1=O)C(=O)O` (single isomer, unassigned; (+)) [(+)-Quisqualic acid], the “scaled lipid accumulation score” value under setting [1] is at most 0.
Still for that read-out and setting: with `CN1CC(CNC(=O)OCc2ccccc2)C[C@H]2c3cccc4c3c(cn4C)CC21` (some centres undefined) [Metergoline] the figure was 1.05 (active).
Still for that read-out and setting: for `CC[C@@H](CO)NC(=O)[C@@H]1C=C2c3cccc4c3c(cn4C)C[C@H]2N(C)C1` [Methysergide maleate] the value was 0.458 and 0.048.
In the case of `CO[C@]12C[C@@H](COC(=O)c3cncc(Br)c3)CN(C)[C@@H]1Cc1cn(C)c3cccc2c13` [Nicergoline], the “scaled lipid accumulation score” value was at most 0. Also, the “scaled lipid accumulation score” value under setting [1] was 0.682 and 0.399.
Take `CN1C[C@H](CNC(=O)OCc2ccccc2)C[C@@H]2c3cccc4c3c(cn4C)C[C@H]21` [Metergoline] [listing 1 of 3 here]: the “scaled lipid accumulation score” value was 1.06 (active).
As for `CN1C[C@H](CNC(=O)OCc2ccccc2)C[C@@H]2c3cccc4c3c(cn4C)C[C@H]21` [Metergoline] [listing 2 of 3 here], under setting [1], the “scaled lipid accumulation score” value is 0.893 (active).
On to `CC[C@@H](CO)NC(=O)[C@@H]1C=C2c3cccc4c3c(cn4C)C[C@H]2N(C)C1` [Methysergide], for which, under “library stock concentration: 5.7 mM”, the “scaled lipid accumulation score” value is at most 0.
Consider `CN1C[C@H](CNC(=O)OCc2ccccc2)C[C@@H]2c3cccc4c3c(cn4C)C[C@H]21` [Metergoline] [listing 3 of 3 here], for which, under setting [1], the “scaled lipid accumulation score” value was 0.653.
Regarding `CCOC(=O)CN1C(=O)CC(C[C@@H](O)C2C[C@@H](C)C[C@H](C)C2=O)CC1=O` (some centres undefined) [Cycloheximide-N-ethylethanoate], for the setting “library stock concentration: 13.6 mM”, the “scaled lipid accumulation score” value is at most -0.021.
As to `Cc1cc([C@@H]2CCCN2C)on1` [ABT-418 hydrochloride], the “scaled lipid accumulation score” value under setting [1] is at most 0.
For the molecule `CCOc1ccccc1-n1c(C(C)N2CCN(C(=O)COc3ccc(Cl)cc3)CC2)nc2ccccc2c1=O` (centres undefined) [Erastin], the “scaled lipid accumulation score” value was at most -0.009 under setting [3] and 0.473 under setting [1].
Take `C[N+]1(C)CCc2cc3c(cc2C1C1OC(=O)c2c1ccc1c2OCO1)OCO3` (single isomer, unassigned; (-)) [(-)-Bicuculline methobromide]: under setting [1], the “scaled lipid accumulation score” value is at most 0.
Take `O=C(O)/C=C/CO` [trans-4-Hydroxycrotonic acid]: under setting [1], the “scaled lipid accumulation score” value is 0.003.
As to `CCCCCCCC/C=C\CCCCCCCC(=O)Nc1ccccc1` [Oleyl Anilide], the “scaled lipid accumulation score” value under setting [2] is 0.024.
Take `CS(=O)(=O)Nc1ccc(Cc2noc(-c3ccc4[nH]cc(CCN)c4c3)n2)cc1`: the “scaled lipid accumulation score” value under setting [1] is at most 0.
Consider `COc1ccc(CCN2CCC(Nc3nc4ccccc4n3Cc3ccc(F)cc3)CC2)cc1` [Astemizole] [listing 1 of 3 here], for which the “scaled lipid accumulation score” value is 1 (active).
As to `COc1ccc(CCN2CCC(Nc3nc4ccccc4n3Cc3ccc(F)cc3)CC2)cc1` [Astemizole] [listing 2 of 3 here], the “scaled lipid accumulation score” value under setting [1] was 0.907 (active).
For `COc1ccc(CCN2CCC(Nc3nc4ccccc4n3Cc3ccc(F)cc3)CC2)cc1` [Astemizole] [listing 3 of 3 here], the “scaled lipid accumulation score” value is 0.824 and 0.409 (library stock concentration: 4.4 mM); 0.475 under setting [1].
Take `COc1ccc(C(=O)c2c(C)n(CCN3CCOCC3)c3ccccc23)cc1` [Pravadoline]: the “scaled lipid accumulation score” value (library stock concentration: 5.3 mM) is at most -0.006.
